Compounds with a hit are over-represented: about 3.9% of the library has one in this group of screens.
CDK5 inh: blocks human CDK5/p35 kinase activity; Recombinant CDK5/p35, ADP-Glo luminescence, 60 min; inhibition, % at 10 µM; actives 0.01% (n = 330,000);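 active = highest replicate inhibition of at least 50% and at least 75% of replicates reaching 50%; inconclusive = only one of the two criteria met; inactive = both criteria failed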;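 also: plate controls were DMSO neutral control for no effect and GW8510 at 10 µM for full effect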
Target sequence (Q00535 whole entry, looked up): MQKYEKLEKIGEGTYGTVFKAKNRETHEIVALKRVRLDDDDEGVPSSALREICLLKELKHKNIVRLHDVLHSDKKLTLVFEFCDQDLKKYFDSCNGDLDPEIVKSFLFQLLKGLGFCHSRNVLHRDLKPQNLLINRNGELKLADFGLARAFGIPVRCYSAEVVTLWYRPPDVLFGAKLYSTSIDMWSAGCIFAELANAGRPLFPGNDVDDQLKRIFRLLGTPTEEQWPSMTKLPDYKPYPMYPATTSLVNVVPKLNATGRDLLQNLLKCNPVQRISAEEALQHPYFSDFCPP
Target sequence (Q15078 whole entry, looked up): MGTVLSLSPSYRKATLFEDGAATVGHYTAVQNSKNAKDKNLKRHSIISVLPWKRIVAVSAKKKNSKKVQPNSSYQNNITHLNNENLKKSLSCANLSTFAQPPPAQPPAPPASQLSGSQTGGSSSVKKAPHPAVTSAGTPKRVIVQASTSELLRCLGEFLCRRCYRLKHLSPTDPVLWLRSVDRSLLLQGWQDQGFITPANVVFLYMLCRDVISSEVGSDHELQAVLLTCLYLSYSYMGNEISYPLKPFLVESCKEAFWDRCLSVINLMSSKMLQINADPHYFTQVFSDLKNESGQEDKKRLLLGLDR
NSD2 HMT inh: inhibitors of human histone methyltransferase NSD2 | O96028 | NSD2 peptide methylation, AlphaScreen, 120 min | inhibition, % at 12.5 µM | actives 0.54% (n = 310,000) | AID 743445; in the data active = inhibition above about 50%
SUMO Mot1 rescue: inhibitors of SUMOylation pathway: yeast Mot1-301 growth rescue | S. cerevisiae Mot1-301 growth rescue, ATP luminescence, 38.5C; percent above DMSO median, 100 means doubled | growth rescue, % at 18.8 µM | actives 1% (n = 320,000) | AID 2716;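 active = every valid replicate shows activation above 250% relative to neutral control wells; inactive = the rest, any valid replicate at or below 250%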;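 also: OY570 slx delta 5 strain wells were the positive control but not used for scaling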
ALR inh: inhibitors of human sulfhydryl oxidase ALR | AID 485317 | actives 3.8% (n = 290,000) | inhibition, % (no concentration beside the values) | P55789 | purified ALR, DTT oxidation, H2O2 HRP-luminol luminescence;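 active = mean replicate inhibition above about 79%, with every replicate also reaching it, limit read from the data; inconclusive = only one of the two criteria met; inactive = mean below limit and not every replicate reaching it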
Casp6 inh: blocks human caspase-6 cleavage activity. purified caspase-6, Z-VEID-R110 cleavage fluorescence. inhibition, % at 12.5 µM. actives 0.53% (n = 350,000). AID 686996;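 active = mean inhibition across replicates at least about 35%, with every replicate also reaching that limit, limit read from the data; inconclusive = only one of the two criteria met; inactive = neither criterion met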;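 also: 0% = median of neutral control wells and 100% = no fluorescence left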
N-glyco inh: blocks N-linked glycosylation in D54 reporter cells; D54 ERlucT glycosylation luciferase reporter, 24 h; percent of 100 nM tunicamycin response; reporter increase, % at 12.5 µM; actives 0.23% (n = 360,000);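 active = mean luciferase reporter signal, scaled so untreated is 0 and the glycosylation-blocking control 100, at or above a set limit in every replicate; inconclusive = mean reaches the limit but not every replicate does; inactive = mean below the limit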;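 also: luciferase carries N-glycosylation sites so blocking glycosylation raises the light; 0% = median of neutral control wells and 100% = median of 100 nM tunicamycin wells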
* marks the source's active call; other numbers are inactive results; ? = inconclusive; / = not tested or not shown; ! = repeats disagree.

SMILES	CDK5 inh	NSD2 HMT inh	SUMO Mot1 rescue	ALR inh	Casp6 inh	N-glyco inh
O=C(CCC(=O)c1cccs1)Nc1ccc(N2CCCCC2)cc1	-1	2	-9	90*	0	3
COCCNC(=O)C[C@H]1CC[C@H]2[C@@H](COC[C@@H](O)CN2Cc2cccc(-c3ccncc3)c2)O1	/	/	/	/	-3	/
Cn1c(CSCc2ccc(Cl)cc2)n[nH]c1=S	4	-2	-6	94*	-1	1
CCN1C(=O)CC(c2ccccc2)N(C2CCCC2)c2nc(Nc3ccc(C(=O)NC4CCN(C)CC4)cc3OC)ncc21 (stereo unspecified)	2	/	-6	-1	/	60*
C/C=C/c1ccc([C@@H]2[C@H](CO)N(C(=O)CN(C)C)C23CN(C(=O)C2CCOCC2)C3)cc1	/	/	/	/	-2	/
C[C@@H]1CN([C@@H](C)CO)C(=O)c2cc(Br)cnc2O[C@@H]1CN(C)C(=O)c1ccccc1F	/	/	/	/	1	/
CC(C)c1ccc(/C=C2\SC(N3CCCC3)=NC2=O)cc1	1	14	-11	-3	/	-2
O=C(CNC(=O)c1ccccc1Br)N/N=C/c1ccc(O)cc1	-3	-10	92	99*	-2	1
C[C@H]1CN([C@@H](C)CO)C(=O)Cc2cc(NC(=O)Nc3ccc(F)cc3)ccc2O[C@@H]1CN(C)Cc1ccc(Oc2ccccc2)cc1	/	/	/	/	2	/
Cc1nn(CC2CCCCC2)c(N)c1-c1ccccc1	0	2	13	98*	/	0
O=C(C[C@@H]1C[C@@H]2c3cc(NS(=O)(=O)c4ccc(F)cc4)ccc3O[C@@H]2[C@@H](CO)O1)NCc1ccccc1F	/	/	/	/	-2	/
COc1cc2c(cc1OC)-c1cc(Nc3ccc(N(C)C)cc3)nc(=O)n1CC2	1	16	-16	99*	10	0
Cc1cc(N)c(NC2=CC(=O)CC(C)(C)C2)cc1C	1	1	/	98*	/	1
O=C1c2cc([N+](=O)[O-])cc3cc([N+](=O)[O-])cc(c23)C(=O)N1c1ccccn1	6	30	5	-12	48*	0
Cn1cnnc1SCC(=O)c1ccc(O)c(O)c1	-1	-1	384	99*	2	0
CC(C)Cn1c(N)c(C(=O)COC(=O)c2ccc(O)cc2)c(=O)n(C)c1=O	-2	0	-8	-7	1	2
COc1ccc(N=c2sc3ccccc3n2C)cc1	-2	-3	27	98*	/	-6
CC(=O)Nc1ccc2c(c1)C(=O)N(C)[C@@H]1CC[C@H](CC(=O)NCc3ccc(Cl)cc3)O[C@H]1CO2	/	/	/	/	0	/
CO[C@H]1CN(C)C(=O)c2ccc(NC(=O)Nc3ccc(Cl)cc3)cc2OC[C@@H](C)N(C(=O)Nc2c(C)noc2C)C[C@@H]1C	/	/	/	/	2	/
CC1(C)CC(=O)C(C=NCCc2ccccn2)=C(O)C1	1	-3	-4	1	-2	1
Cc1noc(C)c1S(=O)(=O)Nc1cccc2c1O[C@@H](CN(C)C(=O)NC1CCCCC1)[C@@H](C)CN([C@@H](C)CO)C2=O	/	/	/	/	-1	/
CCCc1[nH]c2ccc(C#N)cc2c1CCC	2	/	-22	97*	1	-4
CC(C)(C)N1C(=O)c2ccc(C(=O)Nc3ccc(O)cc3)cc2C1=O	1	4	3	98*	3	4
CSC1=NSC2=NC(=O)/C(=C/c3coc4ccc(O)cc4c3=O)C(=N)N12	-1	/	-3	22	40*	3
COc1ccc(C#Cc2cnc3c(c2)C(=O)N([C@@H](C)CO)C[C@H](C)[C@H](CN(C)CC2CC2)O3)cc1	/	/	/	/	-2	/
SMILES	CDK5 inh	NSD2 HMT inh	SUMO Mot1 rescue	ALR inh	Casp6 inh	N-glyco inh
CC/C=C\C/C=C\C/C=C\CCCCCCCC(=O)O	0	/	189	20	35	0
Cc1ccc(O)c(O)c1	/	/	-32	-25	/	/
O=C(C[C@H]1C[C@@H]2c3cc(NC(=O)NC4CCCCC4)ccc3O[C@@H]2[C@@H](CO)O1)NCc1ccccn1	/	/	/	/	1	/
CCC(c1nnc(SCC(=O)Nc2ccc(N3CCOCC3)cc2)n1Cc1ccccc1)N(C)C (stereo unspecified)	1	-2	-18	98*	0	2
Cc1nc(SC(C)C(=O)c2c(N)n(C)c(=O)n(C)c2=O)c2c(C)c(C)sc2n1 (stereo unspecified)	0	-1	-2	91*	49*	7
CCCN(C)C[C@H]1Oc2ncc(C#CCC(C)C)cc2C(=O)N([C@@H](C)CO)C[C@H]1C	/	/	/	/	-1	/
CC(Oc1ccc(Br)cc1)C(=O)NNC(=O)CCN1CCN(c2ccccc2)CC1 (stereo unspecified)	0	0	-11	95*	-4	-3
Cc1ccc(S(=O)(=O)n2nc(OC(=O)c3ccco3)cc2N)cc1	0	7	1	98*	/	4
C[C@H]1CN([C@@H](C)CO)C(=O)c2cc(NC(=O)Nc3ccc(F)cc3)ccc2O[C@H]1CN(C)S(=O)(=O)c1cn(C)cn1	/	/	/	/	-1	/
COc1ccccc1C1(CC(=O)N2CCOCC2)CCOC(C(C)C)C1 (stereo unspecified)	-7	2	570*	-6	/	2
COC(=O)C1=C(C)NC(C)=C(C(=O)OC)C1c1ccc(NC(C)=O)cc1	2	-2	135	-6	2	7
CN1/C(=C/C2CC(=O)NC2=O)C(C)(C)c2ccccc21 (stereo unspecified)	1	6	-15	98*	/	19
COc1ccc(NC(=O)Nc2ccc(N(C)C)cc2)cc1	0	4	-12	23	/	-4
CCOC(=O)C1CCN(C2=NC(=O)/C(=C/c3ccc(OC)c(OC)c3)S2)CC1	1	3	15	20	2	0
CC(=O)Nc1ccc(SCC(=O)N(C)CC(=O)Nc2ccccc2Cl)cc1	1	-2	-18	98*	0	1
O=C(NNC(=S)NC(=O)c1cccc([N+](=O)[O-])c1)c1ccc(Br)cc1	1	0	-8	96*	2	0
CC1(C)Cc2ccccc2-c2nnc(SCc3ccccc3)n21	1	2	-11	/	8	-4
CCc1ccc(-c2cn(C3CCCCC3)c(=S)[nH]2)cc1	3	-3	-16	97*	-4	-4
CC1CCc2nn(CC(=O)Nc3ccc(F)cc3F)cc2C1 (stereo unspecified)	-1	/	12	-1	-1	1
O=C(NCC1CCCO1)c1ccc2c(c1)N(Cc1ccc(F)cc1Cl)C(=O)CS2 (stereo unspecified)	/	2	-8	/	0	-5
Cc1cc(NC(=O)Nc2cccc(Cl)c2)n(-c2ccccc2)n1	1	-1	11	-8	0	-3
COCC(=O)Nc1ccc2c(c1)[C@H]1C[C@H](CC(=O)O)O[C@H](CO)[C@H]1O2	/	/	/	/	1	/

High-throughput results from PubChem BioAssay.
